Source: PubChem BioAssay (National Center for Advancing Translational Sciences (NCATS))
An excerpt weighted towards active compounds, which were near 9.2% of everything screened.
FLuc modulator – qHTS profiling assay for firefly luciferase inhibitor/activator using purifed enzyme and Km concentrations of substrates (counterscreen for miR-21 project); AID 588342, 2011; Luciferin 4-monooxygenase (Photinus pyralis), P08659; hit rate 6.9% among 360,000; Potency, µM (series often up to 57.5 µM), for inactives: at the highest dose activity change, negative = inhibition, hits mostly inhibitors; purified FLuc, Km substrates, luminescence inhibition;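 note: plate controls were vehicle for no effect and reference inhibitor for full effect; nearly all actives have a fitted effect of over 55% in size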
Target sequence (P08659 whole entry, looked up): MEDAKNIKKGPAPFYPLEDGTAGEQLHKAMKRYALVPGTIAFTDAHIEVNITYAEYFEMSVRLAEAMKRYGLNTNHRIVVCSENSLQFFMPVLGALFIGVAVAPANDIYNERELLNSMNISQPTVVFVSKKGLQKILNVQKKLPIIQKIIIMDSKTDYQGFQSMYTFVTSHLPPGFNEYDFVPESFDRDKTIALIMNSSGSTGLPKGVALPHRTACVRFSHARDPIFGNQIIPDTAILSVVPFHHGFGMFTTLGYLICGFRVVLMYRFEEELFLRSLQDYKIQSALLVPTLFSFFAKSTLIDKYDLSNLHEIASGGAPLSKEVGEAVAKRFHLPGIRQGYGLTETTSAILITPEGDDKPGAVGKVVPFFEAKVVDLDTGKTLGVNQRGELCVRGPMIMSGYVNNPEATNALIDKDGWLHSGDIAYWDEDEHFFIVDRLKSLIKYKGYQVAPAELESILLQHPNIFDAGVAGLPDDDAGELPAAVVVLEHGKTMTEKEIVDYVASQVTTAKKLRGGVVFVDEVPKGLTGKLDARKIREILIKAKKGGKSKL
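Purified P. pyralis luciferase (10nM final) with 10uM D-luciferin and 10uM ATP (Km levels) in 50mM Tris acetate pH 7.5, 10mM Mg acetate, 0.01% Tween-20, 0.05% BSA; qHTS 6-point titration, ~60 µM downward; luminescence read.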
ELG1 genotoxic – qHTS screen for small molecules that induce genotoxicity in human embryonic kidney (HEK293T) cells expressing luciferase-tagged ELG1 | HEK293T ELG1-luciferase reporter, luminescence, 16 h | Potency, µM (doses to about 46 µM), for the others: top-dose activity change, positive = activation, hits mostly activators | hit rate 1.3% among 330,000; note: % of control where 0% means no effect; nearly all actives have a fitted effect of over 60% in size
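Quantitative HTS format in 1536-well plates. HEK293T ELG1-luciferase reporter cells receive test compound and are incubated 16 hr at 37 °C, 5% CO2; ONE-Glo added, 30 min room temperature, then luminescence read.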
ELG1 repair inh – qHTS screen for small molecules that inhibit ELG1-dependent DNA repair in human embryonic kidney (HEK293T) cells expressing luciferase-tagged ELG1. HEK293T ELG1-luciferase reporter, luminescence, 16 h; DNA damage induced by 5-fluorouridine. Potency, µM (titrated, usually from 46.1 µM), inactives show top-dose activity change, negative = inhibition, hits mostly inhibitors. hit rate 2.3% among 330,000. AID 504467, 2011; note: % is set by controls: 0 for no effect and ±100 for the full control effect; nearly all actives have a fitted effect of over 55% in size
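HEK293T cells expressing luciferase-tagged ELG1 (2,000/well) received 5-Fluorouridine plus compound or DMSO for 16 hr at 37 °C. Luciferase was read by ONE-Glo luminescence after 30 min at room temperature.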
NPC1 promoter act – qHTS Assay for NPC1 Promoter Activators; Huh7 NPC1 promoter luciferase reporter, 24 h; Potency, µM (highest dose often 9.22 µM), inactives show top-dose activation, hits mostly activators; hit rate 2.4% among 320,000; AID 485313, 2010; note: % of control where 0% means no effect; nearly all actives have a fitted effect of over 60% in size
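Luminescence read-out of NPC1 promoter-driven luciferase in stably transfected Huh7 cells; compounds delivered in DMSO and left 24 h at 37C, 5% CO2, qHTS titration format.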
SMN2 splice enh – qHTS Assay for Enhancers of SMN2 Splice Variant Expression; hit rate 2.8% among 210,000; Potency, µM (series often up to 46.1 µM), without a hit: top-dose activity change, positive = activation, actives largely listed as activators; HEK293 SMN2-luciferase splicing reporter, luminescence, 30-36 h; note: % of control where 0% means no effect; nearly all actives have a fitted effect of over 55% in size
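HEK293 cells carry an SMN2 minigene-luciferase reporter in which exon 7 inclusion puts luciferase in frame. Cells were seeded at 2000 cells/well, attached for 10-12 hours, then exposed to compounds for 30-36 hours at 37C before ONE-Glo luminescence.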
Rab9 prom act – qHTS Assay for Rab9 Promoter Activators; hit rate 2.8% among 320,000; AID 485297, 2010; Potency, µM (doses to about 9.22 µM), for the others: at the top dose activation, negative = inhibition, most hits filed as activators; Huh7 Rab9 promoter-luciferase reporter, luminescence, 24 h; note: % of control where 0% means no effect; nearly all actives have a fitted effect of over 60% in size
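Cell-based reporter: Huh7 stable for Rab9 promoter-driven luciferase, plated in reduced-serum medium with 10% FBS at 1500 cells/well, compound-treated 24 h at 37 °C, luminescence read after 10 min reagent.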
* = called active by the depositor; ? = inconclusive; . = no result given; [ ] = remark or other dose. Calls come from the whole dose curve; as a rule, active = well fitted curve in the direction sought with a large enough effect; inconclusive = small, poorly fitted or top-dose-only effect, or another doubt; inactive = no such curve, though single readings can be large; an effect the other way counts as inactive or inconclusive. Potency is the fitted concentration of half-maximal effect.

SMILES | FLuc modulator | ELG1 genotoxic | ELG1 repair inh | NPC1 promoter act | SMN2 splice enh | Rab9 prom act
O=C(Nc1ccccc1F)c1ccc2c(Cl)c3c(nc2c1)CCC3 | 0.15µM* | . | . | . | ? | .
COc1ccc(-n2ncc3c(NCCCN4CCOCC4)ncnc32)cc1 | 11µM* | 9.2µM* | ? | ? | -2% | ?
CN(C(=O)c1ccco1)c1nc(-c2ccccc2)cs1 | 5.4µM* | ? | ? | 2.5µM* | . | 2µM*
Cc1cccc(-c2nc(C#N)c(NCc3ccco3)o2)c1 | 11µM* | ? | ? | ? | . | ?
CCC1CCc2sc(C(=O)NCc3ccccn3)cc2C1 (stereo unspecified) | 15µM* | ? | ? | ? | . | 28%
CCN(CC(=O)Nc1ccc(C)c(S(=O)(=O)N2CCOCC2)c1)Cc1ccccc1 | 3% | -6% | ? | 1% | . | 2%
Cc1ccccc1NC(=O)c1ccc([N+](=O)[O-])o1 | 1% | -5% | ? | -11% | . | -9%
Cc1ccc(C)c(N2CCN(C(=O)c3cc(C)nc4c3c(C)nn4-c3cccc(F)c3)CC2)c1 | 1% | . | . | . | . | .
CCOC(=O)/C(C#N)=C/N=c1ccc(C)cn1C | 17µM* | ? | ? | ? | . | ?
Cc1ccc2nc(-c3cccc(S(=O)(=O)N4CCCC4)c3)cn2c1 | 6.7µM* | 7% | ? | -1% | . | 0%
CCCCCCCn1c(C)nnc1-c1cnn(C)c1N | -15% | 1% | 0% | -4% | -10% | -4%
COc1ccc(/C=N/NC(=S)Nc2ccccc2)cc1 | 11µM* | ? | ? | ? | 10µM* | 4µM*
CCCCC(=O)Nc1ccc2c(c1)nc1n2CCSC1 | 24µM* | 7.3µM* | ? | 3.5µM* | ? | 3.5µM*
O=c1c2ccccc2nc2c3ccccc3cnn12 | ? | ? | ? | ? | ? | 2.2µM*
Clc1ccccc1/C=C/C=N/Nc1nc(N2CCOCC2)nc(N2CCOCC2)n1 | -11% | -10% | ? | -7% | -10% | -2%
CN(C)c1nc(C=C(C#N)C#N)c(Cl)n1-c1ccc(F)cc1 | 2% | -20% | ? | -11% | -109% | 0%
COc1cc(C)ccc1OCc1cc(C(=O)N(Cc2c(C)nn(C)c2C)C2CC2)no1 | 12µM* | 14% | ? | ? | . | ?
CCOC(=O)C(=CNc1cccnc1Oc1ccc(C)c2c1CCC2)C(=O)OCC | -1% | -13% | 15µM* | -7% | . | -7%
CCOc1ccc(S(=O)(=O)n2nc(C)cc2C)cc1 | 1% | -4% | -5% | -1% | . | 8%
CC1=C(c2ccc(C)c(C)c2)S(=O)(=O)N=C1N1CCN(c2cccc(C)c2)C(C)C1 (stereo unspecified) | -7% | . | . | . | . | .
C/C(=N\Nc1c(Cl)c(Cl)nc(C(=O)O)c1Cl)c1ccc(O)cc1 | ? | 0% | 7% | 0% | . | 0%
S=C(N/N=C/c1ccc(Br)cc1)N1CCCCC1 | 27µM* | ? | ? | 4µM* | . | 0.89µM*
COC(=O)c1ccc(CN2[C@@H]3C[C@@H](O)CC[C@@H]3C[C@H]2C(=O)OC)cc1 | . | . | . | . | 8% | .
Cc1cccc(OCCn2c(-c3ccc(Cl)cc3)nc3ccccc3c2=O)c1C | -2% | . | . | . | 8% | .
O=c1c(Sc2ccccc2)c(C(F)(F)F)[nH]n1-c1ccccc1 | -12% | -27% | ? | 2% | 0% | 1%
SMILES | FLuc modulator | ELG1 genotoxic | ELG1 repair inh | NPC1 promoter act | SMN2 splice enh | Rab9 prom act
COc1ccc(N2CC(C)Cn3c2nc2c3c(=O)n(Cc3ccc(F)cc3)c(=O)n2C)c(OC)c1 (stereo unspecified) | 1% | -8% | 16µM* | -6% | -11% | -7%
O=C(Nc1ccc(NC(=O)C2CC2)nc1)c1cccc(F)c1 | ? | 14% | ? | ? | . | 4.5µM*
Cc1nnc(SCCn2c(N3CCN(Cc4ccccc4)CC3)nc3c2c(=O)[nH]c(=O)n3C)s1 | 1% | 5% | ? | -3% | 24% | -8%
CCC/C(C)=N/NC(=O)c1ccccc1O | ? | -1% | 12% | -5% | 0% | -4%
Cc1ccc(NC(=O)Cc2ccc(-c3ccccc3)cc2)nc1 | -16% | ? | ? | -3% | . | 5%
COc1cc(/C=C(\C#N)c2nc3ccccc3n2C)cc(OC)c1OC | 19µM* | . | . | . | -11% | .
COc1ccc(C)cc1NC(=O)CN1CCN(C/C=C/c2ccccc2)CC1 | 1% | -14% | 21µM* | 5% | -6% | -8%
c1ccc(CN2CCN(c3nc4ccccc4s3)CC2)cc1 | 2.7µM* | 9.2µM* | ? | 1.4µM* | . | 0.71µM*
CCOC(=O)Nc1nnc(/C=C/c2ccc(OC)cc2)s1 | 13µM* | 16% | ? | 8% | 7% | 0%
CCOC(=O)c1c(NC(=O)C2=C(C)NC(=S)NC2c2ccccc2C(F)(F)F)sc(C)c1C (stereo unspecified) | 2% | -1% | 23µM* | -7% | -7% | 1%
O=C(Cn1cc([N+](=O)[O-])ccc1=O)N1CCCc2ccccc21 | 0% | 5% | 11% | -4% | . | -5%
Cc1ccccc1C(=O)Nc1ccccc1C(=O)OCc1cc(=O)n2ccsc2n1 | 0% | . | . | . | . | .
COc1cccc(NC(=O)CN2C(=O)CSc3ccc(S(=O)(=O)N4CCCC4)cc32)c1 | -12% | . | . | . | . | .
CC1CCN(S(=O)(=O)c2ccc(C(=O)Nc3nnc(-c4ccco4)o3)cc2)CC1 | 6% | -25% | ? | -17% | . | -16%
COc1cc(-c2nnc(CSc3nnc(Nc4ccc(C(C)C)cc4)s3)o2)cc(OC)c1OC | 5.4µM* | 0% | 6.5µM* | 5% | ? | 15%
Cc1onc(-c2ccccc2Cl)c1C(=O)NCc1nc(-c2ccc(C(F)(F)F)cc2)no1 | -4% | -3% | 15µM* | 4% | . | -4%
Cc1cccc(C)c1OCC(=O)NCc1nnc(SCC(=O)NC2CCCCC2C)n1C (stereo unspecified) | 11% | 2% | 0% | -1% | 22µM* | 1%
Cc1cc(N/C=C\c2nnnn2-c2ccccc2)no1 | ? | 13% | ? | 11% | 30% | 2%
